# From ChEMBL document CHEMBL1961873, “Compounds: GSK PKIS; Assays: Nanosyn kinase panel” (2012)
# What was measured:
# [1] = molecular target: T1, Inhibitor of nuclear factor kappa-B kinase subunit epsilon (Homo sapiens) (UniProt Q14164); settings: at 1 µM;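 also: reported values are averaged percent inhibition figures against human IKKε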
# T1 sequence (whole entry): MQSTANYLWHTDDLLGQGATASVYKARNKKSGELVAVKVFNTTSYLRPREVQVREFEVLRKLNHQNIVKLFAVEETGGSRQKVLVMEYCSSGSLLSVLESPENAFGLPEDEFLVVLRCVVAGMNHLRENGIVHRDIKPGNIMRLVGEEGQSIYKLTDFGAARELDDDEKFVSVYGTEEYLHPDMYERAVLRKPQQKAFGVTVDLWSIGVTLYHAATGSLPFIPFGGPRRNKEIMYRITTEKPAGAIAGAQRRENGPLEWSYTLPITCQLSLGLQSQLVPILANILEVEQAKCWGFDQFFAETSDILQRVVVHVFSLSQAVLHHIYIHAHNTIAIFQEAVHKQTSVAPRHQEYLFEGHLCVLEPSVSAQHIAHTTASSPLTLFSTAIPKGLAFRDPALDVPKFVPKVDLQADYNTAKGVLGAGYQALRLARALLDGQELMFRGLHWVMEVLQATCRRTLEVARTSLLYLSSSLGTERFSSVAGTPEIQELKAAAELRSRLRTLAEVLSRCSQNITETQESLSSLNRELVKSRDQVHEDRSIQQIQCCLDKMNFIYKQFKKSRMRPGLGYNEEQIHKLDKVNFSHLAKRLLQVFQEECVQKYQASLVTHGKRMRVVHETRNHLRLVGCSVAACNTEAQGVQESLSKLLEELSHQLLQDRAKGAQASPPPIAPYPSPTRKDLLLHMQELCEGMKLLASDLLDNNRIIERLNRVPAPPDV
# [2] = molecular target: T2, Serine/threonine-protein kinase Nek1 (Homo sapiens) (UniProt Q96PY6); settings: at 0.1 µM
# T2 sequence (whole entry): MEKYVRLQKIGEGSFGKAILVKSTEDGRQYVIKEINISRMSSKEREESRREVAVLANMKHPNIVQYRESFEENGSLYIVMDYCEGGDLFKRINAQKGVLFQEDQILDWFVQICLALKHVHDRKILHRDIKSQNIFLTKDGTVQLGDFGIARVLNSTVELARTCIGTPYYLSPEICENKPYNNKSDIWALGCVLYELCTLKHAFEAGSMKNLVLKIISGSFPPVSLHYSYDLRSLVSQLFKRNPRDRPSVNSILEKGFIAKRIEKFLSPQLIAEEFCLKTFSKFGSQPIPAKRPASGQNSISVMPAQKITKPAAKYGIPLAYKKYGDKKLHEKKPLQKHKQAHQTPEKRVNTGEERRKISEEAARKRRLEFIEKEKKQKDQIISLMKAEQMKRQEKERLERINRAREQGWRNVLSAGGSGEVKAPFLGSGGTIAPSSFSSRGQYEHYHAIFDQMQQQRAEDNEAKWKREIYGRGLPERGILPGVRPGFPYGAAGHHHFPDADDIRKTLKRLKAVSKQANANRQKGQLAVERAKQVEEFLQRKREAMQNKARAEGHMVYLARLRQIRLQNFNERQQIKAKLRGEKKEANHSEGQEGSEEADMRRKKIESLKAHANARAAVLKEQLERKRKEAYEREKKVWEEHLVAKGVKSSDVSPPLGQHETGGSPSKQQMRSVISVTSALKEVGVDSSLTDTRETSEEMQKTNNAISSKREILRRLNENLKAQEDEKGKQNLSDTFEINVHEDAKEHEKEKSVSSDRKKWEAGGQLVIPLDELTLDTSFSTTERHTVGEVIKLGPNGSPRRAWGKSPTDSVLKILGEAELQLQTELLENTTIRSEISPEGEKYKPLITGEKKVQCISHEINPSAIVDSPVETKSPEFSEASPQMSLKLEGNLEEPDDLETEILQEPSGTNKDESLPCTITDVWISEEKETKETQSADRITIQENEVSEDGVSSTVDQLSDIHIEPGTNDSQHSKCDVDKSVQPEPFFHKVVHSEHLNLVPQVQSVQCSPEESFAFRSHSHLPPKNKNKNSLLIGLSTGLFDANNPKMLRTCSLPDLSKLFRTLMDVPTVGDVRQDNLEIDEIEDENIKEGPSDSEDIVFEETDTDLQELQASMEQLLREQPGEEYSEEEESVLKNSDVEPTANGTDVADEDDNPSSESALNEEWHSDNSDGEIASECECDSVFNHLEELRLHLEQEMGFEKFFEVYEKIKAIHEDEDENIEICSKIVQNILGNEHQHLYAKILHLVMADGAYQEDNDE
# [3] = molecular target: T2, Serine/threonine-protein kinase Nek1 (Homo sapiens); settings: at 1 µM
# [4] = molecular target: T3, Serine/threonine-protein kinase Nek2 (Homo sapiens) (UniProt P51955); settings: at 0.1 µM
# T3 sequence (whole entry): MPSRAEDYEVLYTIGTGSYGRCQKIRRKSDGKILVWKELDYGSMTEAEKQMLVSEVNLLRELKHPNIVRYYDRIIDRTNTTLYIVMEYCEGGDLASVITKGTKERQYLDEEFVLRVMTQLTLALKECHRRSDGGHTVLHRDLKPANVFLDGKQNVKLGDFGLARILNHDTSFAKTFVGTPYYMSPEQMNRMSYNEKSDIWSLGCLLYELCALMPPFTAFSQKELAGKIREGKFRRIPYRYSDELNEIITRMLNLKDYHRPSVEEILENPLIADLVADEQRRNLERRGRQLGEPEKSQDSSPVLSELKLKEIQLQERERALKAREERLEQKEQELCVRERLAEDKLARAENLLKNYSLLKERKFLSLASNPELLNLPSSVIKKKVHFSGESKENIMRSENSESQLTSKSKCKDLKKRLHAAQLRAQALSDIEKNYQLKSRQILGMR
# [5] = molecular target: T3, Serine/threonine-protein kinase Nek2 (Homo sapiens); settings: at 1 µM
# [6] = molecular target: Serine/threonine-protein kinase Nek6 (Homo sapiens) (UniProt Q9HC98); settings: at 0.1 µM
# [7] = molecular target: Serine/threonine-protein kinase Nek6 (Homo sapiens) (UniProt Q9HC98); settings: at 1 µM
# [8] = molecular target: Serine/threonine-protein kinase Nek7 (Homo sapiens) (UniProt Q8TDX7); settings: at 0.1 µM
# [9] = molecular target: Serine/threonine-protein kinase Nek7 (Homo sapiens) (UniProt Q8TDX7); settings: at 1 µM
# [10] = molecular target: T4, Serine/threonine-protein kinase Nek9 (Homo sapiens) (UniProt Q8TD19); settings: at 0.1 µM
# T4 sequence (whole entry): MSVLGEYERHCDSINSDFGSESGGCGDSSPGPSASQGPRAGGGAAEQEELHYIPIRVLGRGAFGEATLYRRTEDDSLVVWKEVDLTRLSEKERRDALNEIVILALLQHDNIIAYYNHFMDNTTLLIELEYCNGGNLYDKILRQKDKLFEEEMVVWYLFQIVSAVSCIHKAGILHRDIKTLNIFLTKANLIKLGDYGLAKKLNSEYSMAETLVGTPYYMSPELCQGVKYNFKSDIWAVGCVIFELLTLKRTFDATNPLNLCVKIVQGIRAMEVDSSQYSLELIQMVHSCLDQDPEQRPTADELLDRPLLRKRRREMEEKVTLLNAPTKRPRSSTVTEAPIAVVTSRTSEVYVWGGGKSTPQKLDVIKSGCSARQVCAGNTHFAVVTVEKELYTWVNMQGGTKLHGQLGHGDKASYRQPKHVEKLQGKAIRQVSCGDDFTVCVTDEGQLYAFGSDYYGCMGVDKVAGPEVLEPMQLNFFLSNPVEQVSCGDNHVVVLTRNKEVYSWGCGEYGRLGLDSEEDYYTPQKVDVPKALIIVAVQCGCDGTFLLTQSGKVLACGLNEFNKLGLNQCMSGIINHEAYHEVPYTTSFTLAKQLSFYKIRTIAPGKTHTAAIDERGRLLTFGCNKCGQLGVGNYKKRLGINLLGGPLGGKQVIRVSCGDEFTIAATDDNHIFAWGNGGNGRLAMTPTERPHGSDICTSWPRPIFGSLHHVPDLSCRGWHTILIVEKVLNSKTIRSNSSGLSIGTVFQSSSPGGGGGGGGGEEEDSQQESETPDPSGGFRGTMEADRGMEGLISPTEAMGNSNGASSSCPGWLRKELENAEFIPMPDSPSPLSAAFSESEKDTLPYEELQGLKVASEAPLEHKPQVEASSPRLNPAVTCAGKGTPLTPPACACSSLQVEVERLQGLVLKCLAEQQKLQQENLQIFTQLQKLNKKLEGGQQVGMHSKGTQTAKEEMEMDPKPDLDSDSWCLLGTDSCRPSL
# [11] = molecular target: T4, Serine/threonine-protein kinase Nek9 (Homo sapiens); settings: at 1 µM
# [12] = molecular target: Serine/threonine-protein kinase PLK1 (Homo sapiens) (UniProt P53350); settings: at 0.1 µM
# [13] = molecular target: Serine/threonine-protein kinase PLK1 (Homo sapiens) (UniProt P53350); settings: at 1 µM
# [14] = molecular target: T5, Dual specificity protein kinase TTK (Homo sapiens) (UniProt P33981); settings: at 0.1 µM
# T5 sequence (whole entry): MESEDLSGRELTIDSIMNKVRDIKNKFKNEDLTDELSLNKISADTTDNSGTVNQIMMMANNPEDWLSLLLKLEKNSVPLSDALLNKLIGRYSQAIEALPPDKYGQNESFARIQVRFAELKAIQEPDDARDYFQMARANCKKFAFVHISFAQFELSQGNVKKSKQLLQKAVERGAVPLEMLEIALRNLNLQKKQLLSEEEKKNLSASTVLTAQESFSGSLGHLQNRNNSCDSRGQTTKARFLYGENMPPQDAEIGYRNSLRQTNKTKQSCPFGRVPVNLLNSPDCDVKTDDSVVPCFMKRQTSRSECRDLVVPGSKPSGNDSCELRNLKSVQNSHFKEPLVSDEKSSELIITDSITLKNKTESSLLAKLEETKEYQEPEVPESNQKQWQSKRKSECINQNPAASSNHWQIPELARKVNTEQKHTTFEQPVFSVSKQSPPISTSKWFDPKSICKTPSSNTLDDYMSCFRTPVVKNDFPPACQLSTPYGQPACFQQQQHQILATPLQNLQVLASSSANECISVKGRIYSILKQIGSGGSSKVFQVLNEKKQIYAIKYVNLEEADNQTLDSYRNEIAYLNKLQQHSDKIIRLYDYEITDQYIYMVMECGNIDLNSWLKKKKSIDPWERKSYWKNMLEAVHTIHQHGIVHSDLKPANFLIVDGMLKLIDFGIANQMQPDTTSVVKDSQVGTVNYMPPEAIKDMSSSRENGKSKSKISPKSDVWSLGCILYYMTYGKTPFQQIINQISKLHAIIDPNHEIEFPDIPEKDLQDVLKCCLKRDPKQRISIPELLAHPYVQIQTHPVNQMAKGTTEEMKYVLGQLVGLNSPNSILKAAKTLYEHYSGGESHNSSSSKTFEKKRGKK
# [15] = test system: T6, Receptor-type tyrosine-protein kinase FLT3 (Homo sapiens), P36888 [D835Y]; settings: at 1 µM
# T6 sequence (whole entry): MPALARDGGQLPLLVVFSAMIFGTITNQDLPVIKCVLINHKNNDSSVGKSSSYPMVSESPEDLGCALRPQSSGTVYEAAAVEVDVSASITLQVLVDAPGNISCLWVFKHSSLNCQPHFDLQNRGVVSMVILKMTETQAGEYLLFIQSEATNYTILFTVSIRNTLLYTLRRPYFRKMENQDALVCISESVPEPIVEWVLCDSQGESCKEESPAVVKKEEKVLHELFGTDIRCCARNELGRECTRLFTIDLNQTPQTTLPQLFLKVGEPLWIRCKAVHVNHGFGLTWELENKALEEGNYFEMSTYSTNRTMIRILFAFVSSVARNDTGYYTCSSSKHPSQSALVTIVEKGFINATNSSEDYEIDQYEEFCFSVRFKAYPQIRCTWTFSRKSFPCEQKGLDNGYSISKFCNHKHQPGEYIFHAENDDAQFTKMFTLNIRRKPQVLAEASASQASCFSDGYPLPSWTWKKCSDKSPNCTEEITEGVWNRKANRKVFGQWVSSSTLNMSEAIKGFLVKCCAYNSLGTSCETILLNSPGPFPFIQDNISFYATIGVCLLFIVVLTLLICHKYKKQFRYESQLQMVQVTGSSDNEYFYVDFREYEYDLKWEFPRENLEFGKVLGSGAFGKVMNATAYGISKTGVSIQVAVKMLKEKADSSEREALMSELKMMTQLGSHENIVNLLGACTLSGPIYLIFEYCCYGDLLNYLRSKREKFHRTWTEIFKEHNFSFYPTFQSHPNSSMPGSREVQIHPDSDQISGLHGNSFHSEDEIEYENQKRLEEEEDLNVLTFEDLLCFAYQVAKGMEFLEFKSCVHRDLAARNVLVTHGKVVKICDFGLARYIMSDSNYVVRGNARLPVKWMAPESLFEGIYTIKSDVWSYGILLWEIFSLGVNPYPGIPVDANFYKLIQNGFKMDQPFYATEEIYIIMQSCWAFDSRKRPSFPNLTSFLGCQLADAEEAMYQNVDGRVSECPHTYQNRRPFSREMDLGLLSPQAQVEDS
# [16] = molecular target: Vascular endothelial growth factor receptor 3 (Homo sapiens) (UniProt P35916); settings: at 0.1 µM
# [17] = molecular target: Vascular endothelial growth factor receptor 3 (Homo sapiens) (UniProt P35916); settings: at 1 µM
# [18] = molecular target: Macrophage colony-stimulating factor 1 receptor (Homo sapiens) (UniProt P07333); settings: at 0.1 µM
# [19] = molecular target: Macrophage colony-stimulating factor 1 receptor (Homo sapiens) (UniProt P07333); settings: at 1 µM
# [20] = molecular target: Tyrosine-protein kinase Fyn (Homo sapiens) (UniProt P06241); settings: at 0.1 µM
# Chain of Tyrosine-protein kinase Fyn (Homo sapiens) (P06241 2-537 limits assumed): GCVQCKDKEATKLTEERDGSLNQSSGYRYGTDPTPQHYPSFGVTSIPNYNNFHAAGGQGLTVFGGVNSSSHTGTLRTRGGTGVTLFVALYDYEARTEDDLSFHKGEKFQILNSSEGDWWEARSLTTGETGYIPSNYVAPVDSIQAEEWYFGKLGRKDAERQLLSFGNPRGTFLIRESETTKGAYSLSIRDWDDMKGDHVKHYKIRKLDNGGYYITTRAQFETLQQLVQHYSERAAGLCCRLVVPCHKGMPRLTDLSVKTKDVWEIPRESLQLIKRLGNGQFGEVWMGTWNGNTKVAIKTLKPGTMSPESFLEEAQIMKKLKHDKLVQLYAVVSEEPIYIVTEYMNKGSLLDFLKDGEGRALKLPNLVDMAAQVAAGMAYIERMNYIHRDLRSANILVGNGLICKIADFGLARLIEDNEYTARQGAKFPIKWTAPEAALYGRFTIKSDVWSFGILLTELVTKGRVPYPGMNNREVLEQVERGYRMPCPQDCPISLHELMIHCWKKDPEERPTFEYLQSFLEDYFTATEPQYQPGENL
# Chain of Serine/threonine-protein kinase Nek6 (Homo sapiens) (Q9HC98 whole entry): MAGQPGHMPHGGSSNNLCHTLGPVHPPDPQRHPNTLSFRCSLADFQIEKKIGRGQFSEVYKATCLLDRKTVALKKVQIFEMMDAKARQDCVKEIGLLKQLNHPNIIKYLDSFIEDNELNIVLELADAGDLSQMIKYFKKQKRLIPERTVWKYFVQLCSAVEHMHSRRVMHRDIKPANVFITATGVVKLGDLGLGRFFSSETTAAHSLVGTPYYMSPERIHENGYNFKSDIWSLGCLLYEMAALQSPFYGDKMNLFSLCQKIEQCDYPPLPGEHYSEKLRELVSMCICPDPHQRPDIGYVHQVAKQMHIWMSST
# Chain of Serine/threonine-protein kinase Nek7 (Homo sapiens) (Q8TDX7 whole entry, looked up): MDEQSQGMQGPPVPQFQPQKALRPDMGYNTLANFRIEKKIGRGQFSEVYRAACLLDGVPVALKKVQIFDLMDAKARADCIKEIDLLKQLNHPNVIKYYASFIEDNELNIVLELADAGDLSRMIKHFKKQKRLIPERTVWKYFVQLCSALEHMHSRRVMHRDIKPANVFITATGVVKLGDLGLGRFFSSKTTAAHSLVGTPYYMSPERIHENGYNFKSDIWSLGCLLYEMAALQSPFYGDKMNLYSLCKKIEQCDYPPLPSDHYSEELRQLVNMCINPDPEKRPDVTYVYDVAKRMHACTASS
# Chain of Serine/threonine-protein kinase PLK1 (Homo sapiens) (P53350 whole entry): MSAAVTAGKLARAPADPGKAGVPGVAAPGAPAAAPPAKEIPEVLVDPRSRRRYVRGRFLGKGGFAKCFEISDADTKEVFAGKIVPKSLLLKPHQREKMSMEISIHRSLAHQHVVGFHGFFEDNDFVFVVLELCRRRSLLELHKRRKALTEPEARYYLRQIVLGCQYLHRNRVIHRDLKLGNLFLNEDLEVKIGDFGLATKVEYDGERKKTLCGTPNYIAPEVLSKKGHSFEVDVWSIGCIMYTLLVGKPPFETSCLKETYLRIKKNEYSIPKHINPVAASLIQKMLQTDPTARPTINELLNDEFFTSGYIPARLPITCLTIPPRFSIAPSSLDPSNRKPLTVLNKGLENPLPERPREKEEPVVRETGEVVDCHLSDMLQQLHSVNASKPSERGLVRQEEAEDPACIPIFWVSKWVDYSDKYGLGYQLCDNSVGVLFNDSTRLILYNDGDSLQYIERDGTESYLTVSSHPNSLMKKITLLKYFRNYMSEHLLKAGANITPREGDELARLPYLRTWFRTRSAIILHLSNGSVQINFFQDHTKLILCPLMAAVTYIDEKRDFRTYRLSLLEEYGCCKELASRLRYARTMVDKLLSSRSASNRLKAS
# Chain of Vascular endothelial growth factor receptor 3 (Homo sapiens) (P35916 whole entry): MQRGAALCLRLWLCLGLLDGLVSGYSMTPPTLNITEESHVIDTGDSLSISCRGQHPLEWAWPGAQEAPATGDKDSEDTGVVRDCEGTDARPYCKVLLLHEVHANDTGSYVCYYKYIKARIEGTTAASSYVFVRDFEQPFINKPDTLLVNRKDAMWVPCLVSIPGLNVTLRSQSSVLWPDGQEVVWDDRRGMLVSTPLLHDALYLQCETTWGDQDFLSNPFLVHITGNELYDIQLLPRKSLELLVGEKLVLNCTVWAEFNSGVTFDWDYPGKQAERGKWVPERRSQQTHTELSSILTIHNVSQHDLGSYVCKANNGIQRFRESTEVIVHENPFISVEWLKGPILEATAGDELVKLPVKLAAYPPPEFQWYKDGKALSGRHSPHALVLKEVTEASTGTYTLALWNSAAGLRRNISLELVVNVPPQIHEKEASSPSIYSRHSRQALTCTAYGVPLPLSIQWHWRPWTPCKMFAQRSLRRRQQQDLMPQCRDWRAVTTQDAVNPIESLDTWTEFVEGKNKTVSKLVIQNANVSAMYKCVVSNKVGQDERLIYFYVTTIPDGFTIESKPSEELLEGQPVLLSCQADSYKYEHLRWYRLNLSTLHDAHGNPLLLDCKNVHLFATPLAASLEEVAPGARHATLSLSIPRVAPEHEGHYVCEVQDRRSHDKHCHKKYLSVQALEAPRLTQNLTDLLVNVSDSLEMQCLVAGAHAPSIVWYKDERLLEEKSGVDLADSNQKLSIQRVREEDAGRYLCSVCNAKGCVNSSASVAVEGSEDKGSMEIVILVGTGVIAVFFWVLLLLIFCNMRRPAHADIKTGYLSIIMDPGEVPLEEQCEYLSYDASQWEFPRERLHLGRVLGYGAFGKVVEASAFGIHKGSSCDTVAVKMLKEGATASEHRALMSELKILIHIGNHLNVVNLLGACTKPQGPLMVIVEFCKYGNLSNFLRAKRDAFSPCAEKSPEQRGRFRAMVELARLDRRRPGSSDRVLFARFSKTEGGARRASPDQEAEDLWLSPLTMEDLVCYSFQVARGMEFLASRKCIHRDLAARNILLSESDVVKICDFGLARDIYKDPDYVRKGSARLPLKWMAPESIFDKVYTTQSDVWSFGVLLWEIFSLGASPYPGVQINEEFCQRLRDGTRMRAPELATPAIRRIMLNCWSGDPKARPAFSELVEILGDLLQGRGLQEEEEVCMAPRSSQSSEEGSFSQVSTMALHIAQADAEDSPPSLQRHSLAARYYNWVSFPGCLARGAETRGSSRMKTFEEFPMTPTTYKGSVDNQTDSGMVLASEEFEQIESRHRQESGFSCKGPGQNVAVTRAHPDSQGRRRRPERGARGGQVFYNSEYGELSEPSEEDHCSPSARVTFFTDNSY
# Chain of Macrophage colony-stimulating factor 1 receptor (Homo sapiens) (P07333 whole entry): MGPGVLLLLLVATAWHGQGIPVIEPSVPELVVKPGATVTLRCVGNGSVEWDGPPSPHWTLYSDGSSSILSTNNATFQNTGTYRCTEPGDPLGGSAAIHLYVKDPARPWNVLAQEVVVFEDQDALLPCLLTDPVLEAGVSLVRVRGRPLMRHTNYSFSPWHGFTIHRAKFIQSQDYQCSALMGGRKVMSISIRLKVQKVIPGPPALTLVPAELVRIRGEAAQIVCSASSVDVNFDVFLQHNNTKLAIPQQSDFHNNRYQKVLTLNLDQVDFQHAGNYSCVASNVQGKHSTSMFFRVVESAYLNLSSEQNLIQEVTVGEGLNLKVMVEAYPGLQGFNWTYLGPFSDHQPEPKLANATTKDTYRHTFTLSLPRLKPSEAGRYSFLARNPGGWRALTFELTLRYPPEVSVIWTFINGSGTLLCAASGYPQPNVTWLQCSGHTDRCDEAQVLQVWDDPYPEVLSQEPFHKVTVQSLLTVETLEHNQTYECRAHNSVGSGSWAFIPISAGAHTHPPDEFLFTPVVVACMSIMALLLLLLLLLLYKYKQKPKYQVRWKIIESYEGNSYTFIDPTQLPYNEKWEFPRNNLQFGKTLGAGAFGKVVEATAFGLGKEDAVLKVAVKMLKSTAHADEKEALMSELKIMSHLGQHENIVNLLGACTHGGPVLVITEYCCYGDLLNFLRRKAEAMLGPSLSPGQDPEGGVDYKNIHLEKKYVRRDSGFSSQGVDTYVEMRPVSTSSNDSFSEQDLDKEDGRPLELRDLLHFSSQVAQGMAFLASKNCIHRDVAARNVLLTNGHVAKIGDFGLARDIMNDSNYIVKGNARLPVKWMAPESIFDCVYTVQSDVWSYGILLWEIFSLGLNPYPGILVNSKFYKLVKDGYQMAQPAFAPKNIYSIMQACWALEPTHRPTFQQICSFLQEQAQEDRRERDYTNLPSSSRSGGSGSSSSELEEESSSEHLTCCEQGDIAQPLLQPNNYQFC
SMILES,inhibition [1],inhibition [2],inhibition [3],inhibition [4],inhibition [5],inhibition [6],inhibition [7],inhibition [8],inhibition [9],inhibition [10],inhibition [11],inhibition [12],inhibition [13],inhibition [14],inhibition [15],inhibition [16],inhibition [17],inhibition [18],inhibition [19],inhibition [20]
CCc1nn2ncccc2c1-c1ccnc(NC2CC2)n1,6.61%,3.1%,4.93%,3.32%,3.36%,2.16%,3.98%,1.99%,3.9%,2.26%,9.21%,1.29%,4.87%,-1.9%,8.73%,4.93%,4.12%,2.72%,4.83%,1.74%
CCOc1ccc2c(-c3ccnc(Nc4cccc(C(F)(F)F)c4)n3)cnn2n1,12.1%,2.34%,1.31%,0.57%,1.02%,0.83%,2.66%,1.88%,0.03%,7.49%,4.9%,0.64%,1.39%,3.43%,5.75%,2.01%,3.46%,-2.9%,14.1%,1.07%
CCN(CC)S(=O)(=O)c1ccc(OC)c(Nc2ncc(-c3ccccc3)o2)c1,1.73%,-0.43%,1.95%,0.46%,-0.71%,1.9%,1.12%,-0.6%,-0.03%,2.38%,1.83%,0.06%,0.24%,2.04%,69.9%,30.9%,85.5%,42.4%,84.8%,6.94%
